According to PubChem BioAssay:
The other results are listed elsewhere or left out.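 The calls were made as follows: active = signal rise of 40% or more at 20 µM, treated as a fluorescence artifact; inactive = the rest.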

Test: detection-step artefacts after completed caspase reaction – biochemical, fluorescence, Rh110, 20 µM, artefact control for Apaf-1 inhibitor project, confirmation (AID 504615)
Conditions: quenched caspase reaction, at 20 µM, hits give high values

Activation (fluorescence interference), inactive:
CCCCCCCCCCOC(=O)Cn1c(COc2cccc(OC)c2)[n+](C)c2ccccc21 23%
CCOc1c(Br)cc(/C=C2\C(=O)N(CCC#N)N=C2C)cc1OC 1.73%
NC(N)=NCCCc1cn(CC(=O)N2CCNCC2)nn1 -2.11%
CC(C)CC[n+]1ccn(C2=C([O-])c3ccccc3C(=O)/C2=N\S(=O)(=O)c2ccccc2)c1 5.73%
CC(=O)Nc1ccc(Nc2cc(C)nc(Nc3ccc(NC(C)=O)cc3)n2)cc1 4.46%
Cc1ccc(S(=O)(=O)N2CCN(C(=O)c3ccccc3-c3nc4ccccc4s3)CC2)c(C)c1 4.66%
CCCCNC(=O)C(C)N(CCN(C)C)C(=O)CCCCCN1C(=O)NC(c2ccc(Cl)cc2)C(C(=O)OCc2ccccc2)=C1C (stereo not given) -179%
CN1CCN(c2ccccc2NC(=O)COc2ccc(C3CCCCC3)cc2)CC1 2.41%
Oc1ccc(N=Cc2c(O)ccc3ccccc23)cc1 0.51%
CCC(C)(C)c1ccc(OCC(=O)N(C)C)c(C(C)(C)CC)c1 8.45%
CCOC(=O)N1CCC(c2cc(=O)n(-c3ccccc3)[nH]2)CC1 8.7%
Cc1[nH]n(-c2ccccc2)c(=O)c1/C=N/NC(=O)c1ccoc1C -3.23%
Cc1cc(C)n(-c2nc(SCC(=O)N3CCCC3)c3c4c(sc3n2)CCCC4)n1 8.64%
CCc1ccc(CNC(=O)C2CCN(c3nnc(C)c4c(C)n(-c5ccc(C)cc5)nc34)CC2)cc1 0.21%
CCC(=O)Nc1c(S(=O)(=O)c2ccccc2)c2nc3ccccc3nc2n1Cc1ccccc1 -0.44%
C#CCOCCOCCOCCNc1nc(N2CCN(C(=O)CCCCCCCCCCNC(=O)[C@H](CCCCN)n3cc(C)nn3)CC2)nc(N2CCN(C(=O)CCCCCCCCCCNC(=O)[C@H](CO)n3cc(CCCSC)nn3)CC2)n1 3.38%
Cc1cc2oc3ccc(NCCC4CCCN4C)cc3c(=O)c2cc1C (stereo not given) 4.87%
O=C(N/N=C\c1cccnc1)c1cc(-c2ccccc2)nc2c(Cl)cccc12 2.87%
COc1ccc(C(CNC(=O)c2ccc(S(=O)(=O)Nc3ccccc3F)cc2)N(C)C)cc1 (stereo not given) -0.45%
CCCCCCc1cc2cc(-c3nnc(-c4ccccc4)o3)c(=O)oc2cc1O 7.27%
CC1=NN(c2ccc(Cl)c(C(=O)O)c2)C(=O)/C1=C/c1ccc(-c2ccccc2[N+](=O)[O-])o1 6.42%
C(=N/Nc1cc(N2CCOCC2)nc(N2CCOCC2)n1)/c1ccccc1 2.85%
CC(C)c1ccccc1OCC(O)CN(CC(O)COc1cccc2ccccc12)C(C)C (stereo not given) 14.2%
CCOC(=O)N1CCC(NC(=O)C(C)n2c3ccccc3c3cnn(C)c(=O)c32)CC1 (stereo not given) 17.6%
c1ccc2c(CCN3CCNC[C@H]3Cc3cccc4ccccc34)cccc2c1 8.34%
CCN(CC)CCOc1ccc2c(c1)C(=NNC(=O)c1ccccn1)c1cc(OCCN(CC)CC)ccc1-2 15.8%
COc1ccc(S(=O)(=O)/N=C2\C=C(NS(=O)(=O)c3ccccc3)C(=O)c3ccccc32)cc1 -7.09%
C[C@@H](CN1CCC[C@H]1CN1C(N)=NC[C@@H]1Cc1ccccc1)N1C[C@@H](Cc2ccccc2)N(CCCC2CCCC2)C1=N 7.13%
O=C(CCCN1CCc2[nH]c3ccc(F)cc3c2C1)c1ccc(F)cc1 4.85%
Cc1ccc2c(c1)C1CN(C)CCC1N2S(=O)(=O)c1ccc(Oc2ccc([N+](=O)[O-])cc2)cc1 (stereo not given) 1.73%
CC(NC(=O)c1ccccc1SCC(=O)N1CCCC1)c1ccccc1 (stereo not given) -8.17%
O=C1NNC(c2ccccc2)=N/C1=C\c1ccc(Cl)cc1 7.08%
Cc1ccc2nc(N3CCN(C(=O)c4ccco4)CC3)sc2c1 -1.75%
COc1cccc(-c2sc3ccc(OC)cc3c2-c2ccc(OCCN3CCCCC3)cc2)c1 11.8%
CCN1C(=NCc2ccc(OC)cc2)N[C@@H](CCc2ccccc2)[C@H](C(=O)NCc2ccc(OC)cc2)[C@H]1C 7.82%
c1ccc(CSc2nnc(-c3ccco3)c(-c3ccco3)n2)cc1 6.26%
O=C(O)c1cc(Cl)c(Cl)cc1C(=O)Nc1cccc2ncccc12 -4.02%
CN(C)S(=O)(=O)c1ccc2oc(SCC(=O)Nc3ccccc3F)nc2c1 10.6%
C#CCOCCOCCOCCNc1nc(N2CCN(C(=O)CCCCCCCCCCNC(=O)Cn3cc(CCCCCN)nn3)CC2)nc(N2CCN(C(=O)CCCCCCCCCCNC(=O)[C@H](CO)n3cc(CCCSC)nn3)CC2)n1 4.21%
C=CCn1c(N)c(C(=O)OCC(C)C)c2nc3ccccc3nc21 12%
